Where “and” joins values, the source holds several entries; their conditions need not be identical. Equal entries are not always repeated. Compounds without any hit were thinned out: in the full panel of roughly 83,000, 20% have a hit.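 A percent growth of 40 corresponds to 60% growth inhibition; 0 means no net growth; -100 means all cells died. Active threshold: below 10.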 Calls of active or inactive are those of the source.
Each compound was assayed on HL-60(TB) leukemia (assay: NCI-60 one-dose screen, 48 h (100 = growth as untreated, 0 = no growth, -100 = all killed)). Settings: 10 µM unless noted.
Method: Growth inhibition of the HL-60(TB) human tumor cell line is measured as a screen for anti-cancer activity. Cells are grown in 96 well plates and exposed to the test compound for 48 hours. Compounds are tested at a single concentration, which is 10^-5 M for most compounds. The reported endpoint is percent growth (GI% or GIPRCNT), where numbers from 0 - 100% represent growth inhibition, and numbers from -100% - 0 represent cell death. For example, a value of 40 represents 60% growth inhibition. A value of 0 means no net growth occurred over the course of the experiment. A value of -40 indicates 40% of cells at the beginning of the experiment died by the end of the experiment. A value of -100 means all cells are dead at the end of the experiment.
NCI-60 Human Tumor Cell Lines Screen was performed using the standard one-dose NCI protocol, which is described in more detail at https://dtp.cancer.gov/discovery_development/nci-60/default.htm.
Compounds with GIPRCNT values below 10 were considered active. Activity score was based on GIPRCNT using the following formula: […]
Score is 0 for GIPRCNT values of 100 or above, 50 for GIPRCNT values of 0, and 100 for GIPRCNT values of -100.

Compound | growth
CN1CCN(CCOc2cc(OC3CCOCC3)c3c(Nc4c(Cl)ccc5c4OCO5)ncnc3c2)CC1 | 101% (inactive)
NS(=O)(=O)c1cc2c(cc1Cl)NC(C(Cl)Cl)NS2(=O)=O (stereo not given) | 91.5% (inactive) and 105% (inactive)
COCCc1ccc(OCC(O)CNC(C)C)cc1 (stereo not given) | 94.2% (inactive)
CCN1CCN(CCNc2nccc(-c3c(-c4cccc(O)c4)nc4sccn34)n2)S1(=O)=O | 64% (inactive) and 91.9% (inactive)
N=C1C(c2nc(-c3ccc(Br)cc3)cs2)=C(O)CN1Cc1cccnc1 | 72.4% (inactive)
COc1cc2nc(N3CCC[C@@H](NC(=O)C4COc5ccccc5O4)C3)nc(N)c2cc1OC (stereo not given in full) | 105% (inactive) and 102% (inactive)
NN1C(=O)CSC1=S | 126% (inactive)
COc1ccc2c(c1)sc1nc(-c3ccc(N(C)C)cc3)cn12 | 65.4% (inactive)
CSc1nc(NCCO)c(C#N)c(-c2cccc(N)c2)n1 | 96.1% (inactive)
C=C1C(=O)O[C@H]2[C@H]1CC/C(C(=O)NCCOCCOCC(=O)Nc1ccc(OC)c(C(N)=O)c1O)=C\CC[C@@]1(C)O[C@@H]21 | 81.3% (inactive)
Clc1ccc2c(c1)N(c1ncnc3ccc(-c4cnc5[nH]ncc5c4)cc13)CC2 | 34.5% (inactive)
CCN(CC)CCOc1ccc(C(=C(C)c2ccc(Cl)cc2)c2ccc(OCCN(CC)CC)cc2)cc1 | -55.5% (active)
Cc1cc(O)c(C2=NN(c3ccc(S(N)(=O)=O)cc3)C(c3ccc(Cl)cc3)C2)c(C)c1Cl (stereo not given) | 18.4% (inactive)
O=C(c1ccccc1)c1ccc(Cl)c([N+](=O)[O-])c1 | 40.8% (inactive)
COc1ccc(Cn2c(NCCCN(C)C)nc(=O)n(Cc3ccc(F)cc3)c2=O)cc1 | 95.7% (inactive)
COc1ccc(C(=O)c2cc(C)c(OC)c(C)c2)c(OC)c1N(C(=O)C(Cl)Cl)C(=O)C(Cl)Cl | -32% (active)
CN(C)CCNC(=O)c1cccc(-c2cnc3ccc(-c4ccc5c(c4)OCO5)nn23)c1 | 64.1% (inactive)
Cc1ccc(Cn2c(N3CCC(C(=O)NCc4cccs4)CC3)nc3ccccc32)cc1 | -14.4% (active)
CCCCCCCCn1ccc2cc(NC(=O)Cn3cc(CN4CCCCC4)nn3)ccc21 | -18.7% (active)
N#CC1C=CN(CC(N)=O)c2ccc3cccnc3c21 (stereo not given) | 92.7% (inactive)

Compound | growth
O=C(/C=C/C=C/c1ccc2c(c1)OCO2)N1CCCCC1 | 100% (inactive) and 93.4% (inactive)
Brc1ccc2[nH]cc(-c3nonc3-c3c[nH]c4ccccc34)c2c1 | 67.3% (inactive)
O=c1oc2ccc([N+](=O)[O-])cc2cc1Br | 105% (inactive)
Cc1c(O)ccc(SC#N)c1C | 101% (inactive)
Cn1c(=O)c2[nH]c(CCCCCCCCc3nc4ccccc4[nH]3)nc2n(C)c1=O | 59.4% (inactive) and 71.2% (inactive)
OCCN(CCO)c1ccc2ccccc2c1 | 87.9% (inactive)
CC(C)NCC(O)c1ccc(O)c(O)c1 (stereo not given) | 85.3% (inactive) and 82.1% (inactive) and 95.3% (inactive)
CCOC(=O)c1cnc2c(OC)ccc(OC)c2c1Cl | 127% (inactive)
C[N+](C)=c1ccc2nc3c(cc(Nc4ccccc4)c4ccccc43)oc-2c1 | 25.8% (inactive)
O=C(O)c1cn(-c2ccccc2)nc1-c1ccc(O)cc1 | 95.7% (inactive)
O=C1OC(c2ccccc2)=N/C1=C\c1ccccc1 | 113% (inactive)
CC(C)(C)OC[C@@H]1N=C(c2ccc(Br)cc2)Nc2nc3ccccn3c2C1=O | 33.1% (inactive)
O=C1C=CC(=O)N1c1ccc2ccccc2c1 | 83.9% (inactive) and 88.8% (inactive)
CN(C)c1ccc(Nc2cc(-c3cccc(OC(F)(F)F)c3)nc3ccc(N4CCCC4)cc23)cc1 | -15.6% (active)
Cn1cc(-c2csc(-c3cn(C(=O)OC(C)(C)C)c4ccc(Br)cc34)n2)c2ccnc(Cl)c21 | 115% (inactive)
Cn1c(SSc2ccc(-c3cccnc3)n2C)ccc1-c1cccnc1 | 62.8% (inactive) and -32.2% (active)
O=C1Nc2cc(-c3ccncc3)ccc2/C1=C/c1ccc[nH]1 | 99.9% (inactive)
CCOC(=O)c1ccc2c(c1)nc(-c1ccc(Cl)cc1)n2-c1cc(C(C)(C)C)[nH]n1 | -14.7% (active)
COc1cc(C2CC(c3ccc(Nc4nc(NCCO)nc(N5CCOCC5)n4)cc3)=NN2c2cc(Cl)cc(Cl)c2)cc(OC)c1OC (stereo not given) | 44.9% (inactive)
COc1ccc(CN2c3ccccc3Sc3ccccc32)cc1F | -7.46% (active)

Reference: PubChem BioAssay (NCI)
